Measurements as given in PubChem BioAssay (EPA / NIEHS).
Results filed as inconclusive are left out. Active and inactive are the calls of the source. How the source made its calls, unless noted: active means hit-call score of the fitted dose curve at least 0.9, where 1 is the maximum; inconclusive means response in the unintended direction; inactive means score below 0.9.

Assays:
[1] = ATG_TGFb_CIS: Attagene CIS-FACTORIAL HepG2 Assay for human Transforming Growth Factor (TGF) (AID 2282967; active means hit-call score of the fitted dose curve at least 0.9, where 1 is the maximum; inactive means score below 0.9); conditions: HepG2 Attagene CIS TGFb reporter, mRNA transcription; actives raise or lower the signal
Method in brief: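 Multiplexed cis-reporter HepG2 system, 24 h treatment; mRNA induction read by fluorescence after RT-PCR and CE; DMSO negative control, bidirectional curve fitting.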

[2] = target: X-box-binding protein 1 (Homo sapiens) (UniProt P17861); assay: ATG_Xbp1_CIS: Attagene CIS-FACTORIAL HepG2 Assay for human X-box Binding Protein 1 (XBP1) (AID 2282972; active means hit-call score of the fitted dose curve at least 0.9, where 1 is the maximum; inactive means score below 0.9); conditions: HepG2 XBP1 cis-element reporter, Attagene multiplex; actives raise or lower the signal
Chain of X-box-binding protein 1 (Homo sapiens) (P17861 whole entry, looked up, the tested form may be a part): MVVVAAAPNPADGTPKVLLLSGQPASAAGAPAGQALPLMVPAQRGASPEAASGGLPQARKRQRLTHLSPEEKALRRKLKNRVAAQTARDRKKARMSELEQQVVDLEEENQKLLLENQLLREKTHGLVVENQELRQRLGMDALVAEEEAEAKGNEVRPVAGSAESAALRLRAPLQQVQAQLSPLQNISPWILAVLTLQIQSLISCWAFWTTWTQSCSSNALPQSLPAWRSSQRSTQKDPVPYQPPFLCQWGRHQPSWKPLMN
Method in brief: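 Fluorescence-labelled cDNA fragments from reporter transcripts, separated by capillary electrophoresis, give the signal. Source: HepG2 cells transfected with promoter-driven reporter units, harvested 24 h post-dose. DMSO served as reference for bidirectional curve fitting.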

[3] = ATG_M_19_TRANS: Attagene TRANS-FACTORIAL HepG2 Assay for M19 Transcription Factor (Internal Marker) (AID 2282974); conditions: HepG2 Attagene TRANS-FACTORIAL M19 internal marker reporter
Method in brief: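 Transfected HepG2 (GAL4-UAS MRTUs), 24 h compound, TriZol RNA, DNase-treated RT, reporter PCR, FAM label, HpaI digest, CE fluorescence; gain vs DMSO.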

[4] = ATG_GAL4_TRANS: Attagene TRANS-FACTORIAL HepG2 Assay for GAL4 (Internal Marker) (AID 2282976); conditions: HepG2 Attagene TRANS GAL4 internal marker reporter
Method in brief: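 RT-PCR/capillary electrophoresis readout of reporter mRNA. HepG2, transient MRTU transfection (GAL4-UAS reporters), 24 h compound exposure. Background-control endpoint, positive direction vs DMSO baseline.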

[5] = target: Glucocorticoid receptor (Homo sapiens) (UniProt P04150); assay: ATG_GR_TRANS: Attagene TRANS-FACTORIAL HepG2 Assay for human Glucocorticoid Receptor (GR) (AID 2282978); conditions: HepG2 Attagene TRANS GR reporter, mRNA transcription;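 further: activators score as hits since higher reporter transcript over DMSO is fitted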
Chain of Glucocorticoid receptor (Homo sapiens) (P04150 whole entry, looked up): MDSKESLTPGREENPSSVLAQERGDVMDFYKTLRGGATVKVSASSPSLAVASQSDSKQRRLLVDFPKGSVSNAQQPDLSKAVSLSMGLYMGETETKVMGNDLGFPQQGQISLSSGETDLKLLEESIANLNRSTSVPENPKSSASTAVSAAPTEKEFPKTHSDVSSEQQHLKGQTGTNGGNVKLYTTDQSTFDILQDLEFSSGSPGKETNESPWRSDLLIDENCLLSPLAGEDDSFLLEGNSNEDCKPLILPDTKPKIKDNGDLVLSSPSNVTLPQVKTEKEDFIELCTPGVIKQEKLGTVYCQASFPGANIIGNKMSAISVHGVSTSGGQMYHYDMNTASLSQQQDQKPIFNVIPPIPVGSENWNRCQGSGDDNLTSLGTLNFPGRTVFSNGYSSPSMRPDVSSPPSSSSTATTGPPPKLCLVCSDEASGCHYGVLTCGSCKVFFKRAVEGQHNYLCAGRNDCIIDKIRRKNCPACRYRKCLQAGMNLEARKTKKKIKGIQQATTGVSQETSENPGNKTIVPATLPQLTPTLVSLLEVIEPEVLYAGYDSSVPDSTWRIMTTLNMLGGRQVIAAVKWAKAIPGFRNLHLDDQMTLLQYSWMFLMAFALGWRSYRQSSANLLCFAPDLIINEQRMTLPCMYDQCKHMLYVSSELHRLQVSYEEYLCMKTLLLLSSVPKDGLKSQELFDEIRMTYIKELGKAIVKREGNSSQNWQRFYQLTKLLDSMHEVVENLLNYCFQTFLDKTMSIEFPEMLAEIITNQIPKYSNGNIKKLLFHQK
Method in brief: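 After 24 h incubation with test chemical, transfected HepG2 cells were lysed for RNA; reporter cDNA was amplified, FAM-labelled, HpaI-digested and sized on a capillary analyser. Signal gain relative to DMSO was scored.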

[6] = target: Bile acid receptor (Homo sapiens) (UniProt Q96RI1); assay: ATG_FXR_TRANS: Attagene TRANS-FACTORIAL HepG2 Assay for Farnesoid X Receptor (FXR) (AID 2282979); conditions: HepG2 Attagene TRANS FXR-GAL4 reporter transcription;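 further: hits raise reporter mRNA above DMSO so AC50 marks FXR activation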
Chain of Bile acid receptor (Homo sapiens) (Q96RI1 whole entry, looked up, the tested form may be a part): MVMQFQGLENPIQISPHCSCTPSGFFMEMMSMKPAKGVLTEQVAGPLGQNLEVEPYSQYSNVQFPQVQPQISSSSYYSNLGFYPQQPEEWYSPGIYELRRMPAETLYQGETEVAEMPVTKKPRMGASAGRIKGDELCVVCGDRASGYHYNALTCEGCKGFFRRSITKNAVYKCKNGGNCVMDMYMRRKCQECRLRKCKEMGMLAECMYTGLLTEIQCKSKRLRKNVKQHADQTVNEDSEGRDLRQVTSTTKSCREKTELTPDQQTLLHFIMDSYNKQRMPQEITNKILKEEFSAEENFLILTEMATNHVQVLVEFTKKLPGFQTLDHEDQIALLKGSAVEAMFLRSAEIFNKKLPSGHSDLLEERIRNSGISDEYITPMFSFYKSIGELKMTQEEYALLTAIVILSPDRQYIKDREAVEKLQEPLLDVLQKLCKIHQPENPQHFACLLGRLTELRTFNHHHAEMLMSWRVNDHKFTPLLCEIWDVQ
Method in brief: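 Read-out: fluorescent reporter transcripts quantified by capillary electrophoresis after RT-PCR of total RNA. Source cells were HepG2 transiently carrying chimeric NR-GAL4 plus GAL4-UAS reporter units, dosed 24 h. Activity fitted upward relative to DMSO baseline.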

[7] = target: Oxysterols receptor LXR-beta (Homo sapiens) (UniProt P55055); assay: ATG_LXRb_TRANS: Attagene TRANS-FACTORIAL HepG2 Assay for human Liver X Receptor beta (LXRb) (AID 2282981); conditions: HepG2 Attagene TRANS GAL4-LXRb reporter, mRNA
Chain of Oxysterols receptor LXR-beta (Homo sapiens) (P55055 whole entry, looked up, the tested form may be a part): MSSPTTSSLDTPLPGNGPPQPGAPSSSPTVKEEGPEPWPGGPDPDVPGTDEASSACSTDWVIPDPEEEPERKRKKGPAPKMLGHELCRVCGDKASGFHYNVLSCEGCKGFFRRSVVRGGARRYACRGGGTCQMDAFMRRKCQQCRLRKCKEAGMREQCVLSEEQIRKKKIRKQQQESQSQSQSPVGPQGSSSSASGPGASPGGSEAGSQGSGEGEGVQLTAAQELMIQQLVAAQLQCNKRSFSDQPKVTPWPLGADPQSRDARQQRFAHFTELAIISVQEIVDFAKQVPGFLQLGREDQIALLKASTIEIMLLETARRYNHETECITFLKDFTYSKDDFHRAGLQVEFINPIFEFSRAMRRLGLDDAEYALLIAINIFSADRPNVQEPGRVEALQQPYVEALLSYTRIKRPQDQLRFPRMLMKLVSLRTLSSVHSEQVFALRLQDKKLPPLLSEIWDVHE
Method in brief: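 Transient transfection HepG2 (multiplexed RTUs, GAL4-UAS); NR-Gal4 chimera; 24 h exposure; RNA → RT-PCR → 6-FAM primer extension → HpaI → CE; increase vs DMSO.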

[8] = target: Hepatocyte nuclear factor 4-alpha (Homo sapiens) (UniProt P41235); assay: ATG_HNF4a_TRANS: Attagene TRANS-FACTORIAL HepG2 Assay for human Hepatocyte Nuclear Factor 4 alpha (HNF4a) (AID 2282982); conditions: HepG2 HNF4a transactivation reporter, mRNA readout
Chain of Hepatocyte nuclear factor 4-alpha (Homo sapiens) (P41235 whole entry, looked up, the tested form may be a part): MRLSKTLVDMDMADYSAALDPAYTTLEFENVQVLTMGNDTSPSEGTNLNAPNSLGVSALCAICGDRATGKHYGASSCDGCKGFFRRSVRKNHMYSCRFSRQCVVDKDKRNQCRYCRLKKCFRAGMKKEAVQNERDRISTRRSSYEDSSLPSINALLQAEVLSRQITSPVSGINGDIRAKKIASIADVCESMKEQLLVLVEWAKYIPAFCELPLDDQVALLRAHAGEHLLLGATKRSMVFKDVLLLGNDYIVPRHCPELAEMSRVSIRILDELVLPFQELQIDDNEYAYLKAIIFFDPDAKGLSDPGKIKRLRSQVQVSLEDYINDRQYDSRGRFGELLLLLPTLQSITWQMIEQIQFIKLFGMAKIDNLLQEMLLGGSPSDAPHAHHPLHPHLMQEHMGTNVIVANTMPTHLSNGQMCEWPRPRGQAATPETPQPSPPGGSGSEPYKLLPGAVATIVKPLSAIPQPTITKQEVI
Method in brief: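 Readout is fluorescent reporter-transcript fragments resolved by capillary electrophoresis after RT-PCR from HepG2 cells dosed for 24 h. Cells carried transfected GAL4-UAS reporter constructs measuring exogenous NR-GAL4 chimera activity; DMSO served as baseline.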

[9] = ATG_M_06_TRANS: Attagene TRANS-FACTORIAL HepG2 Assay for M06 Transcription Factor (Internal Marker) (AID 2282983); conditions: HepG2 Attagene TRANS M06 internal marker reporter
Method in brief: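 After a 24 h chemical treatment of transfected HepG2, RNA underwent DNase I treatment, reverse transcription and reporter-specific PCR; labelled, HpaI-digested products were sized by capillary electrophoresis. Signal increase relative to DMSO defined activity.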

[10] = ATG_M_32_TRANS: Attagene TRANS-FACTORIAL HepG2 Assay for M32 Transcription Factor (Internal Marker) (AID 2282984); conditions: HepG2 Attagene TRANS M32 internal marker reporter;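 further: transcript level of a background control reporter unit measured by RT-PCR and capillary electrophoresis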
Method in brief: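 Measures reporter mRNA induction in human HepG2 liver cells after 24 h chemical treatment. Transcripts from transiently transfected GAL4-UAS reporter units are amplified, fluorescently labelled and sized by capillary electrophoresis; gain of signal relative to DMSO.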

[11] = target: Nuclear receptor subfamily 4 group A member 2 (Homo sapiens) (UniProt P43354); assay: ATG_NURR1_TRANS: Attagene TRANS-FACTORIAL HepG2 Assay for human Nuclear Receptor Related Protein 1 (NURR1) (AID 2282985); conditions: HepG2 Attagene TRANS reporter, mRNA readout
Chain of Nuclear receptor subfamily 4 group A member 2 (Homo sapiens) (P43354 whole entry, looked up, the tested form may be a part): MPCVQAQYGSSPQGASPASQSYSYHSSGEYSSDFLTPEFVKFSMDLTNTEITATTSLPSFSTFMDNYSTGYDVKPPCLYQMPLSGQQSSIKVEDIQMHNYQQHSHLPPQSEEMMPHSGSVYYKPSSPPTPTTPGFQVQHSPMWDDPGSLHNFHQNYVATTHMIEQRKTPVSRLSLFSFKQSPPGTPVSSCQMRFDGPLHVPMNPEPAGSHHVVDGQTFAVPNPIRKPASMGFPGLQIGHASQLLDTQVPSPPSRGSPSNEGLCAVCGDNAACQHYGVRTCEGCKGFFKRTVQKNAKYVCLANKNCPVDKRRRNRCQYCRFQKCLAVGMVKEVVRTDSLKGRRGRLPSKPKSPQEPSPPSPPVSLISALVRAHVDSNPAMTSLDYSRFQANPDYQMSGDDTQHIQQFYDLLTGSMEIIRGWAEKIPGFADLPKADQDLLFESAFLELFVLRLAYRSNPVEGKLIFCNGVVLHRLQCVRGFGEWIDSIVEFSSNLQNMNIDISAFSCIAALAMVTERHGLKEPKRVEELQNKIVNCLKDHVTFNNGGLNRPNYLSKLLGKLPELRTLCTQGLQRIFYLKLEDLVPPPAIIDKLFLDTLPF
Method in brief: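 Transient transfection of HepG2, human liver cells, with multiple GAL4-UAS reporter transcription units. Cells dosed 24 h, RNA isolated, reverse-transcribed, PCR-amplified, FAM-labelled, HpaI-digested, sized by capillary electrophoresis. DMSO served as negative control.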

[12] = target: Transcriptional activator Myb (Homo sapiens) (UniProt P10242); assay: ATG_Myb_CIS: Attagene CIS-FACTORIAL HepG2 Assay for human Myeloblastosis (Myb) Proto-Oncogene Transcription Factor (AID 2282986; active means hit-call score of the fitted dose curve at least 0.9, where 1 is the maximum; inactive means score below 0.9); conditions: HepG2 Attagene CIS-FACTORIAL Myb reporter transcription; actives raise or lower the signal
Chain of Transcriptional activator Myb (Homo sapiens) (P10242 whole entry, looked up): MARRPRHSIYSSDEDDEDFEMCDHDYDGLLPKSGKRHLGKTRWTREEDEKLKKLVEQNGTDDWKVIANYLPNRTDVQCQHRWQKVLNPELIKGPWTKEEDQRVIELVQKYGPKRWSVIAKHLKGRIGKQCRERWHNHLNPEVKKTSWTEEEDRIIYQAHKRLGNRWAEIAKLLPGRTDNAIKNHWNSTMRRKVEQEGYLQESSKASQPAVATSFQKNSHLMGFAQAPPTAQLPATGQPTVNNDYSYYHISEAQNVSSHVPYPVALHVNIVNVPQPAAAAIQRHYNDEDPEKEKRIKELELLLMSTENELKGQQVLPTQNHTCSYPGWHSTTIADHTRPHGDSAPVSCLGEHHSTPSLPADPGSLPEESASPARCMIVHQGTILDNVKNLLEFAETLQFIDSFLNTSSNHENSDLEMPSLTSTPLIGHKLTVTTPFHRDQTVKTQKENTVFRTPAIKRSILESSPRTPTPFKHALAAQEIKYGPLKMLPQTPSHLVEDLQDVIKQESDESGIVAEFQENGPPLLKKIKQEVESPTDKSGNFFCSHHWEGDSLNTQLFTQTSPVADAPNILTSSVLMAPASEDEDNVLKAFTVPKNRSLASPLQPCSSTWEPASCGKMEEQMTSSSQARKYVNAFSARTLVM
Method in brief: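 After 24 h of compound dosing, total RNA from transfected HepG2 cells is reverse-transcribed and the reporter sequences amplified, labeled and separated by capillary electrophoresis. Values come from bidirectional fitting against DMSO.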

[13] = target: Nuclear respiratory factor 1 (Homo sapiens) (UniProt Q16656); assay: ATG_NRF1_CIS: Attagene CIS-FACTORIAL HepG2 Assay for human Nuclear Respiratory Factor 1 (NRF1) Orphan Gene (AID 2282987; active means hit-call score of the fitted dose curve at least 0.9, where 1 is the maximum; inactive means score below 0.9); conditions: HepG2 NRF1 cis-element reporter, Attagene multiplex; actives raise or lower the signal
Method in brief: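 Measured: fluorescent reporter-specific RT-PCR products from transfected HepG2 cells, separated by capillary electrophoresis. Exposure lasted 24 h. Analysis used bidirectional curve fitting with DMSO as negative control.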

[14] = ATG_VDRE_CIS: Attagene CIS-FACTORIAL HepG2 Assay for human Vitamin D Receptor Element (VDRE) (AID 2282968; active means hit-call score of the fitted dose curve at least 0.9, where 1 is the maximum; inactive means score below 0.9); conditions: HepG2 VDRE cis-reporter transcription, actives raise or lower the signal
Method in brief: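 Reporter mRNA induction, quantified by capillary electrophoresis of fluorescently labelled RT-PCR products, was read 24 h after dosing HepG2 cells carrying transiently transfected cis-regulated reporter units; gain or loss relative to DMSO.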

[15] = target: Nuclear receptor subfamily 1 group I member 3 (Homo sapiens) (UniProt Q14994); assay: ATG_CAR_TRANS: Attagene TRANS-FACTORIAL HepG2 Assay for human Constitutive Androstane Receptor (CAR) (AID 2282969); conditions: HepG2 Attagene TRANS-FACTORIAL CAR reporter;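 further: activators raise reporter mRNA above DMSO so AC50 marks induction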
Chain of Nuclear receptor subfamily 1 group I member 3 (Homo sapiens) (Q14994 whole entry, looked up, the tested form may be a part): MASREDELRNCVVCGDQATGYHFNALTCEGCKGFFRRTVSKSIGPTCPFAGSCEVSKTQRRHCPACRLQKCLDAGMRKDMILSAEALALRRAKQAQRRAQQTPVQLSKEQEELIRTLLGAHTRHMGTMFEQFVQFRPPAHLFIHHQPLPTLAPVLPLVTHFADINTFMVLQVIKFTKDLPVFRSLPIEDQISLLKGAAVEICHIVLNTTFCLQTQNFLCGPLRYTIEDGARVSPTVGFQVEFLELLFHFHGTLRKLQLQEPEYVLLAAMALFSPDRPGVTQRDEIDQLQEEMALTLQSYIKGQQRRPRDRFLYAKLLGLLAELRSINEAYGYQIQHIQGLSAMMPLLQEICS
Method in brief: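 Readout is reporter mRNA induction, quantified by fluorescent primer extension and capillary electrophoresis after RT-PCR. Cells were HepG2 transiently carrying chimeric NR-Gal4 constructs with GAL4-UAS reporters, treated for 24 h; activity scored upward from DMSO.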

[16] = target: Oxysterols receptor LXR-alpha (Homo sapiens) (UniProt Q13133); assay: ATG_LXRa_TRANS: Attagene TRANS-FACTORIAL HepG2 Assay for human Liver X Receptor alpha (LXRa) (AID 2282980); conditions: HepG2 Attagene TRANS reporter, LXRa transactivation
Chain of Oxysterols receptor LXR-alpha (Homo sapiens) (Q13133 whole entry, looked up, the tested form may be a part): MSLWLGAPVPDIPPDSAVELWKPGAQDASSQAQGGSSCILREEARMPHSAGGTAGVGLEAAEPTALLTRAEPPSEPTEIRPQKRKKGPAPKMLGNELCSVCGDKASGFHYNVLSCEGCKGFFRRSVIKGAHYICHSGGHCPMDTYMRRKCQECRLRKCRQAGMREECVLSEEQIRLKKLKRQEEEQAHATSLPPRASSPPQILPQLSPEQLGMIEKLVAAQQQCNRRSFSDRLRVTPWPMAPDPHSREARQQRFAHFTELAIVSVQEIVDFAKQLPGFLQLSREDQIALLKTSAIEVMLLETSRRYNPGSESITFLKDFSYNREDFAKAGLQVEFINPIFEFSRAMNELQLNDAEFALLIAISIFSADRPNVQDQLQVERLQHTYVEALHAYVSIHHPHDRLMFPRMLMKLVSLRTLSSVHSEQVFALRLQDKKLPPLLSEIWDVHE
Method in brief: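 Read-out: reporter transcript levels by RT-PCR plus capillary electrophoresis, fluorescence intensity. Transiently transfected HepG2, exogenous NR-GAL4 chimera, GAL4-UAS reporters; 24 h compound exposure. Activity = increase over DMSO negative control.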

[17] = target: Estrogen-related receptor gamma (Homo sapiens) (UniProt P62508); assay: ATG_ERRg_TRANS: Attagene TRANS-FACTORIAL HepG2 Assay for human Estrogen-Related Receptor gamma (ERRg) (AID 2282977); conditions: HepG2 Attagene TRANS reporter, ERRg transactivation;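 further: hits increase reporter signal over DMSO so potencies reflect activators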
Chain of Estrogen-related receptor gamma (Homo sapiens) (P62508 whole entry, looked up, the tested form may be a part): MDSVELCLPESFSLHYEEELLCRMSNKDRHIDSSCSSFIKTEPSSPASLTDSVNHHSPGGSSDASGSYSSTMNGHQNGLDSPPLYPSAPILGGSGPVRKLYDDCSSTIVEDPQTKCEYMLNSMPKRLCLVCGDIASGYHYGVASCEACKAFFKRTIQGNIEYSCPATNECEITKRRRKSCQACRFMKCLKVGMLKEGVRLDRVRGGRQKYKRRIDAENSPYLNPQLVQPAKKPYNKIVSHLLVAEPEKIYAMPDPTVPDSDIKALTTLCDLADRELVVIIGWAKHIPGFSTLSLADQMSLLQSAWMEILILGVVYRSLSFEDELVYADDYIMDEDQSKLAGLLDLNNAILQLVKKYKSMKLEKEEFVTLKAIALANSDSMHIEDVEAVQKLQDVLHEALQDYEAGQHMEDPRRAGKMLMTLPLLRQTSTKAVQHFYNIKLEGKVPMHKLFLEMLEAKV
Method in brief: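 Transfect HepG2 with multiple GAL4-UAS reporter transcription units; dose chemicals 24 h; isolate RNA, reverse-transcribe with oligo(dT), PCR-amplify, label with 6-FAM, digest with HpaI; size fragments by capillary electrophoresis. DMSO serves as negative control.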

[18] = target: Steroid hormone receptor ERR1 (Homo sapiens) (UniProt P11474); assay: ATG_ERRa_TRANS: Attagene TRANS-FACTORIAL HepG2 Assay for human Estrogen-Related Receptor alpha (ERRa) (AID 2282971); conditions: HepG2 Attagene TRANS reporter, ERRa transactivation
Method in brief: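 Transfected HepG2, 24 h dosing, ERRa-Gal4 chimera driving GAL4-UAS reporter. Readout: reporter mRNA via RT-PCR plus capillary electrophoresis (fluorescence). Positive direction vs DMSO control.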

[19] = target: Estrogen receptor (Homo sapiens) (UniProt P03372); assay: ATG_ERa_TRANS: Attagene TRANS-FACTORIAL HepG2 Assay for human Estrogen Receptor alpha (ERa) (AID 2282970); conditions: HepG2 Attagene TRANS ERa GAL4 reporter, mRNA
Method in brief: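 After 24 h of compound treatment, RNA from HepG2 cells bearing transfected GAL4-UAS reporter constructs is converted to cDNA, amplified and fluorescently labelled. Capillary electrophoresis resolves the ERa-linked reporter; DMSO serves as negative control.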

Measured: AC50

C=C(C)C(=O)OCC(CC)(COC(=O)C(=C)C)COC(=O)C(=C)C
not listed: [14] | [15] | [16] | [17] | [18] | [19]
inactive: all other assays above

C=CCCC(=O)/C=C/C1C(C)=CCCC1(C)C (stereo not drawn)
inactive: [1] | [15] | [2] | [16] | [7] | [9] | [11] | [12] | [13]
active: [14] 2.44 µM

Cc1c(OCC(F)(F)F)ccnc1CS(=O)c1nc2ccccc2[nH]1 (stereo not drawn)
inactive: [1] | [2] | [5] | [6] | [7] | [9] | [10] | [12]
active: [13] 128 µM

NCCNc1cccc2ccccc12
inactive: [1] | [15] | [16] | [7] | [8] | [9] | [11] | [12]
active: [14] 155 µM | [2] 161 µM

O=c1c(O)c(-c2ccc(O)cc2)oc2cc(O)cc(O)c12
not listed: [3] | [4] | [5] | [6] | [14] | [18] | [19]
inactive: all other assays above

OCc1cccc(Oc2ccccc2)c1
not listed: [5] | [11] | [15] | [17] | [18] | [19]
inactive: all other assays above

CC(=O)O[C@H]1C[C@@H]2CC[C@@]1(C)C2(C)C
not listed: [5] | [8] | [11] | [17] | [18] | [19]
inactive: all other assays above

CC(C)Nc1nc(N)nc(Cl)n1
inactive: [1] | [14] | [2] | [3] | [5] | [8] | [9] | [11] | [12] | [13]

COc1ccc(OC)c(N=Nc2c(O)ccc3ccccc23)c1
not listed: [2] | [3] | [4] | [5] | [10] | [16] | [18] | [19]
inactive: all other assays above

Cc1ccc(-c2ccccc2)cc1
inactive: [1] | [14] | [15] | [2] | [9] | [12] | [13]

CCN(CC)C(=O)N(CC)CC
inactive: [1] | [14] | [15] | [2] | [6] | [9] | [10] | [12] | [13]

CC(C)=CCCC(C)CC(=O)O (stereo not drawn)
inactive: [1] | [14] | [15] | [16] | [7] | [8] | [9] | [11] | [12] | [13]

CCCC(=O)OCCc1ccccc1
inactive: [1] | [14] | [2] | [5] | [9] | [11] | [12] | [13]

COc1ccc(CCN2CCC(Nc3nc4ccccc4n3Cc3ccc(F)cc3)CC2)cc1
inactive: [1] | [14] | [18] | [4] | [17] | [6] | [9] | [11] | [12] | [13]

Cc1c(Cl)cccc1[N+](=O)[O-]
inactive: [1] | [14] | [3] | [8] | [12] | [13]

Nc1c(Cl)cc(Cl)cc1[N+](=O)[O-]
not listed: [3] | [5] | [6] | [11] | [13] | [15] | [17] | [18]
inactive: all other assays above

CCOc1ccccc1O
not listed: [3] | [5] | [6] | [15] | [16] | [17] | [18] | [19]
inactive: all other assays above
